# Results: PubChem BioAssay (EPA / NIEHS)
# The source holds several records for some structures; these can differ, active in one and inactive in another. Calls of active or inactive are those of the source. Rule for the calls: active = hit-call score of the fitted dose curve at least 0.9, where 1 is the maximum; inactive = score below 0.9.
# Read-out: Intercellular Adhesion Molecule 1 (ICAM1), ICAM1 (gene 3383)
# Assay: BSK_3C_ICAM1: BioMAP Diversity Plus: 3C Assay for Intercellular Adhesion Molecule 1 (ICAM1) Biomarker Activity (AID 2283003)
# Settings: primary human endothelial cells (HUVEC); actives raise or lower the signal
# Description: BSK_3C is a cell-based, multiplexed-readout assay that uses umbilical vein endothelium, a human vascular primary cell, with measurements taken at 24 hours after chemical dosing in a 96-well plate.BSK_3C_ICAM1 is an assay component measured in the BSK_3C assay. It measures ICAM-1 antibody related to regulation of gene expression using ELISA technology.Data from the assay component BSK_3C_ICAM1 was analyzed into 1 assay endpoint. This assay endpoint, BSK_3C_ICAM1, was analyzed with bidirectional fitting relative to DMSO as the negative control and baseline of activity. Using a type of binding reporter, gain or loss-of-signal activity can be used to understand changes in the signaling as they relate to the gene ICAM1. Furthermore, this assay endpoint can be referred to as a primary readout, because this assay has produced multiple assay endpoints where this one serves a signaling function. To generalize the intended target to other relatable targets, this assay endpoint is annotated to the cell adhesion molecules intended target family, where the subfamily is Immunoglobulin CAM.
# The levels of cell surface (or secreted, indicated by the prefix "s") biomarker endpoints were measured by ELISA. Overt cytotoxicity to cells in confluent adherent cultures (all systems other than the BT system) was assessed by measuring total protein levels using sulforhodamine B (SRB) staining in parallel cultures at the time of biomarker measurements, indicated as SRB endpoints. For proliferation assays for adherent cell types, individual cell types are cultured at sub-confluence and relative cell numbers quantified by SRB staining at time points optimized for each system (48 h: 3C and CASM3C systems; 72 h: BT and HDF3CGF systems; 96 h: SAg system). SRB was performed by staining cells with 0.1% SRB after fixation with 10% TCA and reading wells at 560 nm.Viability and proliferation of PBMC (T cells) was quantified by Alamar Blue reduction for the SAg and BT systems. For PBMC viability (referred to as PBMC Cytotoxicity within the assay endpoint names), cells were plated (75,000/well in a 96-well plate) and then chemical samples added for 1 h before addition of activators, SEB and TSST-1 (20 ng/mL final concentration each). Cells were incubated for 90 h. Then, Alamar Blue (20 uL/well) (Invitrogen, Cat DAL1100) was added for 6 h, and the plates were read with a fluorescence microplate reader at 546/580 nm (excitation/emission). For PBMC proliferation, cells were plated and activated as above but incubated for only 16 h prior to addition of Alamar Blue. Plates were read after 6 h.
Compound,outcome,AC50
Cc1[nH]c(=O)n(C(C)(C)C)c(=O)c1Cl,inactive,
OCCOc1ccccc1,inactive,
CC(C)(C)C(O)C(Oc1ccc(Cl)cc1)n1cncn1 (stereo not given),inactive,
CCN(CC)C(=O)SCc1ccc(Cl)cc1,inactive,
O=C1c2ccccc2C(=O)N1SC(Cl)(Cl)Cl,inactive,
COC(=O)c1ccccc1S(=O)(=O)NC(=O)N(C)c1nc(C)nc(OC)n1,inactive,
CCCN(CCOc1c(Cl)cc(Cl)cc1Cl)C(=O)n1ccnc1,inactive,
COP(=O)(OC)OC=C(Cl)Cl,inactive,
N#Cc1c(Cl)c(Cl)c(Cl)c(C#N)c1Cl,,1.77 µM (active)
CCC(C)(C)C(=O)OC1=C(c2ccc(Cl)cc2Cl)C(=O)OC12CCCCC2,,32.6 µM (active)
ClC1C(Cl)C(Cl)C(Cl)C(Cl)C1Cl (stereo not given),inactive,28 µM (active)
O=[N+]([O-])/N=C1\NCCN1Cc1ccc(Cl)nc1,inactive,
Cc1cc(C)nc(NC(=O)NS(=O)(=O)c2ccccc2C(=O)OC2COC2)n1,inactive,
O=S1OCC2C(CO1)C1(Cl)C(Cl)=C(Cl)C2(Cl)C1(Cl)Cl (stereo not given),,33.9 µM (active)
O=[N+]([O-])c1c(Cl)c(Cl)c(Cl)c(Cl)c1Cl,inactive,
COP(=S)(OC)Oc1ccc([N+](=O)[O-])cc1,inactive,
O=C(O)COc1ccc(Cl)cc1Cl,inactive,
COC(=O)c1ccccc1CS(=O)(=O)NC(=O)Nc1nc(OC)cc(OC)n1,inactive,
CCCN(CCC)c1c([N+](=O)[O-])cc(C(F)(F)F)cc1[N+](=O)[O-],inactive,
CNC(=O)Oc1ccccc1OC(C)C,inactive,

Compound,outcome,AC50
C[C@H]1[C@H](c2ccc(Cl)cc2)SC(=O)N1C(=O)NC1CCCCC1,inactive,
O=C(O)C(F)(F)C(F)(F)C(F)(F)C(F)(F)C(F)(F)C(F)(F)C(F)(F)F,inactive,
COc1nn(CSP(=S)(OC)OC)c(=O)s1,inactive,
CC1(C)C(C=C(Cl)Cl)C1C(=O)OC(C#N)c1ccc(F)c(Oc2ccccc2)c1 (stereo not given),inactive,
CCOc1nc(NC)nc(NC(=O)NS(=O)(=O)c2ccccc2C(=O)OC)n1,inactive,
O=C(NC(=O)c1c(F)cccc1F)Nc1ccc(OC(F)(F)C(F)OC(F)(F)F)c(Cl)c1 (stereo not given),inactive,
CCC(C)(NC(=O)c1cc(Cl)c(C)c(Cl)c1)C(=O)CCl (stereo not given),,26.6 µM (active)
N#CN,inactive,
O=C(Nc1ccccc1)Nc1cnns1,inactive,
CCOCN(C(=O)CCl)c1c(C)cccc1CC,inactive,
CCC(C)Nc1c([N+](=O)[O-])cc(C(C)(C)C)cc1[N+](=O)[O-] (stereo not given),inactive,
Oc1cc(Cl)ccc1Oc1ccc(Cl)cc1Cl,,33.6 µM (active) [middle of 4 runs]
COC(=O)c1ccccc1S(=O)(=O)NC(=O)Nc1nc(C)nc(OC)n1,inactive,
CC(C)OC(=O)Nc1cccc(Cl)c1,inactive,
CCS(=O)(=O)c1cccnc1S(=O)(=O)NC(=O)Nc1nc(OC)cc(OC)n1,inactive,
CC(C)N(C(=O)COc1nnc(C(F)(F)F)s1)c1ccc(F)cc1,inactive,
CC[C@H](C)[C@H]1O[C@]2(C=C[C@@H]1C)C[C@@H]1C[C@@H](C/C=C(\C)[C@@H](O[C@H]3C[C@H](OC)[C@@H](O[C@H]4C[C@H](OC)[C@@H](O)[C@H](C)O4)[C@H](C)O3)[C@@H](C)/C=C/C=C3\CO[C@@H]4[C@H](O)C(C)=C[C@@H](C(=O)O1)[C@]34O)O2 (tested in a mixture with another compound),,12.4 µM (active)
CN1CSC(=S)N(C)C1,inactive,
CCOC1Oc2ccc(OS(C)(=O)=O)cc2C1(C)C (stereo not given),inactive,
